Experimental data from the supplement of paper PMC5641865, “A screen for kinase inhibitors identifies antimicrobial imidazopyridine aminofurazans as specific inhibitors of the Listeria monocytogenes PASTA kinase PrkA” (The Journal of Biological Chemistry, 2017).
± gives the standard deviation of the averaged measurements.

test system: Listeria monocytogenes 10403S; assay: growth inhibition relative to ceftriaxone-alone control; higher = stronger potentiation of ceftriaxone growth inhibition; conditions: 10 µM; ceftriaxone 1 ug/ml; 12 h
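Also: End-point A600 read in BHI broth at 37 °C with 2% DMSO, inhibition computed as (1 − OD with compound plus ceftriaxone ÷ OD with ceftriaxone only) × 100.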

Row | Compound | growth inhibition [%]
1 | Oc1cccc(-c2nc(-c3ccccc3)[nH]c2-c2ccncc2)c1 | -3.01 ± 1.1
2 | Cc1c(NC(=O)OC[C@@H]2COCCN2)cn2ncnc(Nc3ccc4c(cnn4Cc4cccc(F)c4)c3)c12 | 44.1 ± 20
3 | OCCn1cc(-c2cnc3nnn(Cc4ccc5ncccc5c4)c3n2)cn1 | 22.9 ± 24
4 | C[C@@H](N)[C@H]1CC[C@H](C(=O)Nc2ccncc2)CC1 | 24.6 ± 17
5 | CN(C)Cc1cccc(N=C(c2ccccc2)c2c(O)[nH]c3cc(C(=O)N(C)C)ccc23)c1 | 26.5 ± 1.6
6 | Nc1nc(-c2cccc(Cl)c2)c(-c2ccc3ncccc3n2)s1 | -7.03 ± 7.3
7 | CCn1c(-c2nonc2N)nc2c(C#CCN)ncc(OCCCN)c21 | -1.03 ± 0.6
8 | CS(=O)(=O)Nc1ccc(-c2cc(-c3ccccc3)cc(C(N)=O)c2N)cc1 | 29.1 ± 20
9 | Nc1ccc(C(=O)Nc2cccc(-c3nc(N4CCOCC4)c4oc5ncccc5c4n3)c2)cn1 | 31.1 ± 1.6
10 | Cc1ccc(C(=O)NC2CCC2)cc1-c1ccc(C(=O)NCC2CC2)cc1 | -1.49 ± 1.4
11 | COc1cccc(-n2ncc3c(N/N=C/c4cccc(F)c4)ncnc32)c1 | 6.27 ± 6.8
12 | CS(=O)(=O)CCNCc1coc(-c2ccc3ncnc(Nc4ccc(OCc5ccccc5)cc4)c3c2)c1 | 4.98 ± 4.3
13 | FC(F)(F)c1cccc(Nc2nccc(-c3cnn4nc(-c5ccccc5)ccc34)n2)c1 | -7.85 ± 2.6
14 | Cc1cc(C(=O)NOCCO)c(Nc2ccc(I)cc2F)n(C)c1=O | 13.2 ± 5.6
15 | CC1(COc2ccc3c(c2)ncn3-c2ccc3cccc(N4CCC(N)CC4)c3n2)COC1 | 32 ± 14
16 | Cc1cc(Nc2cc(CN3CCOCC3)c3nc(C)c(Cc4ccc(Cl)cc4F)n3n2)n[nH]1 | 12 ± 6.8
17 | O=C1Nc2ccccc2/C1=C/Nc1ccc2[nH]c(=O)[nH]c2c1 | 7.54 ± 1.1
18 | Nc1nc(-c2ccc3c(c2)C(=Cc2cc(Br)c(O)c(Br)c2)C(=O)N3)cs1 | 3.8 ± 2.8
19 | CC1=C(C(=O)Nc2ccc3[nH]ncc3c2)C(c2ccc(F)cc2)N=C(c2ccc(C(F)(F)F)nc2)N1 (stereo not drawn) | 4.07 ± 7.3

Row | Compound | growth inhibition [%]
20 | N#Cc1cccc(Nc2ncc(-c3ccccc3)o2)c1 | -4.01 ± 1.7
21 | CN(c1ccc(NC(=O)Nc2c(Cl)cccc2Cl)cc1)c1ccnc(Nc2cccc(CS(C)(=O)=O)c2)n1 | -2.91 ± 0.88
22 | CNC(=O)c1cncc(/C=C/c2c(Cl)cccc2Cl)c1 | -4.82 ± 4.5
23 | CCn1cc(-c2ccnc3[nH]ccc23)c(-c2cccc(NC(=O)Nc3ccc(OCc4ccccc4)cc3)c2)n1 | -0.807 ± 2.3
24 | CNC(=O)c1ccccc1Sc1ccc2c(/C=C/c3ccccn3)n[nH]c2c1 [Axitinib] | -11.8 ± 14
25 | Fc1cccc(COc2ccc(Nc3ncnc4sc(-c5cccs5)cc34)cc2Cl)c1 | -4.36 ± 4.4
26 | Clc1ccc(C2(c3ccc(-c4cn[nH]c4)cc3)CCNCC2)cc1 | 100 ± 1.4
27 | CC(C)(CO)CNC(=O)c1ccc2c(c1)/C(=N/Nc1ccc(S(N)(=O)=O)cc1)C(=O)N2 | -13.4 ± 16
28 | CCCN(CCS(C)(=O)=O)Cc1ccc(-c2ccc3ncnc(Nc4ccc(OCc5cccc(F)c5)c(Cl)c4)c3c2)o1 | -7.09 ± 4.2
29 | COCC(=O)NC/C=C/c1ccc2ncnc(Nc3ccc(Oc4ccc(C)nc4)c(C)c3)c2c1 | -5.16 ± 23
30 | CCc1ccc(Oc2nccc(-c3c(-c4ccc(F)cc4)ncn3C3CCNCC3)n2)cc1 | 1.75 ± 23
31 | O=C1NC(=O)C(c2ccccc2[N+](=O)[O-])=C1Nc1ccc(O)c(Cl)c1 | 52.5 ± 49
32 | O=C(Nc1n[nH]c2cc(-c3cc(F)ccc3F)ccc12)C1CC1 | -0.453 ± 13
33 | COC(=O)Nc1nc2ccc(Sc3ccc(NC(=O)Nc4cc(C(F)(F)F)ccc4F)cc3)cc2[nH]1 | -12.7 ± 13
34 | O=C1Nc2ccc(I)cc2C1=Cc1cc(Br)c(O)c(Br)c1 | 36.9 ± 6
35 | Fc1ccc(-c2nn3ccccc3c2-c2ccncc2)cc1 | 20.7 ± 8.6
36 | CCn1c(-c2nonc2N)nc2c(C#CC(C)(C)O)ncc(OC[C@H]3CCCNC3)c21 | 98.398 ± 0.078
37 | N#C/C(=C\c1ccc(O)c(O)c1)C(=O)NCc1ccccc1 | 28.7 ± 25
38 | O=C(Nc1cccc(Nc2ncc(Br)c(NCCc3cnc[nH]3)n2)c1)N1CCCC1 | 9.34 ± 13
